Tests used:
[1] = target: Mitogen-activated protein kinase 3 (Homo sapiens) (UniProt P27361); conditions: at 1 µM;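 also: values are mean percent inhibition of MAPK3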
[2] = target: SRSF protein kinase 3 (Homo sapiens) (UniProt Q9UPE1); conditions: at 0.1 µM
[3] = target: SRSF protein kinase 3 (Homo sapiens) (UniProt Q9UPE1); conditions: at 1 µM
[4] = target: Mitogen-activated protein kinase 14 (Homo sapiens) (UniProt Q16539); conditions: at 0.1 µM
[5] = target: Mitogen-activated protein kinase 14 (Homo sapiens) (UniProt Q16539); conditions: at 1 µM
[6] = target: Mitogen-activated protein kinase 11 (Homo sapiens) (UniProt Q15759); conditions: at 0.1 µM
[7] = target: Mitogen-activated protein kinase 11 (Homo sapiens) (UniProt Q15759); conditions: at 1 µM
[8] = target: T1, Mitogen-activated protein kinase 13 (Homo sapiens) (UniProt O15264); conditions: at 0.1 µM
T1 sequence (whole entry): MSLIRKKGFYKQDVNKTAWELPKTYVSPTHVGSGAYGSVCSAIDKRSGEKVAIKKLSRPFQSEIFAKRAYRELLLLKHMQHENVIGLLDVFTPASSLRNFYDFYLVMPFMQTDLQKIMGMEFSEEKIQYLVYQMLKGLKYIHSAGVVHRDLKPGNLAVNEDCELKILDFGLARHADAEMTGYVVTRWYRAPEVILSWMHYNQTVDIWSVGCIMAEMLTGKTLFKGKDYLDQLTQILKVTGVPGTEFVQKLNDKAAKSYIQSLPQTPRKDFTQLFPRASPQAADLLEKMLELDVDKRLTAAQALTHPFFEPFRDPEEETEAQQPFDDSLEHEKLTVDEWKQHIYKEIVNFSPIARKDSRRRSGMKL

[9] = target: T1, Mitogen-activated protein kinase 13 (Homo sapiens); conditions: at 1 µM
[10] = target: T2, Mitogen-activated protein kinase 12 (Homo sapiens) (UniProt P53778); conditions: at 0.1 µM
T2 sequence (whole entry): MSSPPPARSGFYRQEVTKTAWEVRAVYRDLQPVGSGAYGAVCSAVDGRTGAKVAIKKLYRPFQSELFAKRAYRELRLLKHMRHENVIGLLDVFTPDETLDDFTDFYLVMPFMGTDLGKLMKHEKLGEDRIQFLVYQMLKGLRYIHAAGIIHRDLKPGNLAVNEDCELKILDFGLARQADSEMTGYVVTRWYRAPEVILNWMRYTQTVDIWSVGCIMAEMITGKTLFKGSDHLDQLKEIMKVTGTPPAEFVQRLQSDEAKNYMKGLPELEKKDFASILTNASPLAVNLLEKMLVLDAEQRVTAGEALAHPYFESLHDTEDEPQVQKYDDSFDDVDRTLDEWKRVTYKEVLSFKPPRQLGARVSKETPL

[11] = target: T2, Mitogen-activated protein kinase 12 (Homo sapiens); conditions: at 1 µM
[12] = target: SRSF protein kinase 1 (Homo sapiens) (UniProt Q96SB4); conditions: at 0.1 µM
[13] = target: SRSF protein kinase 1 (Homo sapiens) (UniProt Q96SB4); conditions: at 1 µM
[14] = target: Phosphatidylinositol 4,5-bisphosphate 3-kinase catalytic subunit alpha isoform (Homo sapiens) (UniProt P42336); conditions: at 0.1 µM
[15] = target: Phosphatidylinositol 4,5-bisphosphate 3-kinase catalytic subunit alpha isoform (Homo sapiens) (UniProt P42336); conditions: at 1 µM
[16] = target: T3, Phosphatidylinositol 4,5-bisphosphate 3-kinase catalytic subunit delta isoform (Homo sapiens) (UniProt O00329); conditions: at 0.1 µM
T3 sequence (whole entry): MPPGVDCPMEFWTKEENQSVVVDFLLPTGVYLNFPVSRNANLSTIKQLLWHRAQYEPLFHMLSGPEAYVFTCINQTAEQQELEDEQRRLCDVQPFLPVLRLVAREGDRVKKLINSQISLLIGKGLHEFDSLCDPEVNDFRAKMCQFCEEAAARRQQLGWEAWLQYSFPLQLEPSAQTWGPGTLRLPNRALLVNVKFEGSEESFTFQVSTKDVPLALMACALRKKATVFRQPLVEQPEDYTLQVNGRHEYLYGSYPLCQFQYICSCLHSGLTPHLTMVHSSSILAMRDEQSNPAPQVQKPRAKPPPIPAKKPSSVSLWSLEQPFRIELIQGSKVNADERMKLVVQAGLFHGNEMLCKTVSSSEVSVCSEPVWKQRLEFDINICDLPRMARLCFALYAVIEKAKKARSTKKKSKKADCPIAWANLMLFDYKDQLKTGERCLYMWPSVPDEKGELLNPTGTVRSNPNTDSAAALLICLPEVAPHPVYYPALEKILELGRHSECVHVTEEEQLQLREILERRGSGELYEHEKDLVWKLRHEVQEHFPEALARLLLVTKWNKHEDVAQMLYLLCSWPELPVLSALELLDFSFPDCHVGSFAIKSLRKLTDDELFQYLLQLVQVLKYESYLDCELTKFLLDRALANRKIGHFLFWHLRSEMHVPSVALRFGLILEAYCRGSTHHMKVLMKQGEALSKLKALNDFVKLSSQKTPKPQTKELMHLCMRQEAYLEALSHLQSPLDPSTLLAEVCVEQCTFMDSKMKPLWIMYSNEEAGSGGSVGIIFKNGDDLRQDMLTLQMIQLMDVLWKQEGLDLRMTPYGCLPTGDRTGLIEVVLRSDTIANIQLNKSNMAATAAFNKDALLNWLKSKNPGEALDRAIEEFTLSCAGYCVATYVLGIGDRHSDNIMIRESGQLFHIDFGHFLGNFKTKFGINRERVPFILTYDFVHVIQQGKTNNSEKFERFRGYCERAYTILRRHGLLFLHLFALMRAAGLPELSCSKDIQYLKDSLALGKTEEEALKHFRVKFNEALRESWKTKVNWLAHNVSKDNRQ

[17] = target: T3, Phosphatidylinositol 4,5-bisphosphate 3-kinase catalytic subunit delta isoform (Homo sapiens); conditions: at 1 µM
[18] = target: Phosphatidylinositol 4-kinase beta (Homo sapiens) (UniProt Q9UBF8); conditions: at 0.1 µM
[19] = target: Phosphatidylinositol 4-kinase beta (Homo sapiens) (UniProt Q9UBF8); conditions: at 1 µM
[20] = target: Sphingosine kinase 1 (Homo sapiens) (UniProt Q9NYA1); conditions: at 0.1 µM;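 also: mean percent inhibition of SPHK1 activity, measured within the GSK PKIS screening panel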
Sequence of Sphingosine kinase 1 (Homo sapiens) (Q9NYA1 whole entry): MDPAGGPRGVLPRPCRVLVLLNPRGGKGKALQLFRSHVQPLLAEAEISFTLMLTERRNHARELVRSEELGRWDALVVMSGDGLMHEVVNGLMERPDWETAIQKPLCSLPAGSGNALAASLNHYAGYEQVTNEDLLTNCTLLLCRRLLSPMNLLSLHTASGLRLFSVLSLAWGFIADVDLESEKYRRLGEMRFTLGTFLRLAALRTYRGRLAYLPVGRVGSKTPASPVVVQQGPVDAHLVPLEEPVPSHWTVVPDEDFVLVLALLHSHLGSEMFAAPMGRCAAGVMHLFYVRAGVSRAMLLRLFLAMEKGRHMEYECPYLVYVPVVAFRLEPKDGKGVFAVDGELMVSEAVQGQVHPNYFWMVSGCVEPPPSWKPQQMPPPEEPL

Sequence of SRSF protein kinase 3 (Homo sapiens) (Q9UPE1 whole entry): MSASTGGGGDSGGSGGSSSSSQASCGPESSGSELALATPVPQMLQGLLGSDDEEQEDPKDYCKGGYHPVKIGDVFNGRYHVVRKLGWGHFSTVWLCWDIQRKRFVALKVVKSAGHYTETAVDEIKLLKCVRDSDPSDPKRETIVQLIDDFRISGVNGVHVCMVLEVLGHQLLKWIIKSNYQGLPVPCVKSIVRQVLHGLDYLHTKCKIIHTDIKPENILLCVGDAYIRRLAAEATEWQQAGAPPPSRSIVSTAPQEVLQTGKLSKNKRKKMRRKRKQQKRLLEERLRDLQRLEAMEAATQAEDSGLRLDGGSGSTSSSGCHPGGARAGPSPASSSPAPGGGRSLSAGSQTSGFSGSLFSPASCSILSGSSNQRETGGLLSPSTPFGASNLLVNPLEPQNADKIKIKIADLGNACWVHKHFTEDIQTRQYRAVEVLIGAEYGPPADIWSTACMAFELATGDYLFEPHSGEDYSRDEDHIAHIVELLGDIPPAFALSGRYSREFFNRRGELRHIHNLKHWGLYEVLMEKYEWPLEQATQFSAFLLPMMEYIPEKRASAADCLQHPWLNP
Sequence of Phosphatidylinositol 4-kinase beta (Homo sapiens) (Q9UBF8 2-816 limits assumed): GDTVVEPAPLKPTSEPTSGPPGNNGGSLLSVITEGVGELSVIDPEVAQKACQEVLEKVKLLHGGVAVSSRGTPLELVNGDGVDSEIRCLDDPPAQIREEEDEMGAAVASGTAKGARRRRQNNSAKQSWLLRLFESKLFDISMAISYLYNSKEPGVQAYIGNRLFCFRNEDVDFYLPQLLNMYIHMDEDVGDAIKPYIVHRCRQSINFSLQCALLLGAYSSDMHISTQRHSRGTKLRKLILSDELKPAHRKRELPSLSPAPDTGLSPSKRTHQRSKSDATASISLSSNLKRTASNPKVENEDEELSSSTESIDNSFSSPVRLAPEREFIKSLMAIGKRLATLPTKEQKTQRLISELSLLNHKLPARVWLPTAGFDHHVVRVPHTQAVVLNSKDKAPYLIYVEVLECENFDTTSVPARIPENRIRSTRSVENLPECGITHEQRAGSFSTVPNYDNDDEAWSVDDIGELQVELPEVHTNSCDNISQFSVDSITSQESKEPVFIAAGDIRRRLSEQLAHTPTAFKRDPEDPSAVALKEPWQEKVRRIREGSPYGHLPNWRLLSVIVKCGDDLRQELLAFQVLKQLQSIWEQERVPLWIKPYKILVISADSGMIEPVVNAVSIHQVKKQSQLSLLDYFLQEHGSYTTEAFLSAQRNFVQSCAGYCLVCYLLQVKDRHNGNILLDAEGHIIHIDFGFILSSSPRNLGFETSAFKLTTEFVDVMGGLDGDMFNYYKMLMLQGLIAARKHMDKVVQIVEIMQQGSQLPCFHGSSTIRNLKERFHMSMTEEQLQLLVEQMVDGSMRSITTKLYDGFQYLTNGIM
Sequence of Mitogen-activated protein kinase 3 (Homo sapiens) (P27361 whole entry): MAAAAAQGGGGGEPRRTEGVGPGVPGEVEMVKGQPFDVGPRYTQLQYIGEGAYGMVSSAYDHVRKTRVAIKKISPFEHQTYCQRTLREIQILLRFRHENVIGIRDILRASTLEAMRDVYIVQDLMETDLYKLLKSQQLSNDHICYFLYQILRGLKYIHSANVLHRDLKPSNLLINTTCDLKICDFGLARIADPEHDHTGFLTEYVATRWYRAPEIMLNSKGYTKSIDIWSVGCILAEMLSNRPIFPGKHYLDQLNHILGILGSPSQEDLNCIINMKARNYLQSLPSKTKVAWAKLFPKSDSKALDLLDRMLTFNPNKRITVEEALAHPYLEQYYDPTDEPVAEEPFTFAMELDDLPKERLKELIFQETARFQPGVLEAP
Sequence of Mitogen-activated protein kinase 14 (Homo sapiens) (Q16539 whole entry): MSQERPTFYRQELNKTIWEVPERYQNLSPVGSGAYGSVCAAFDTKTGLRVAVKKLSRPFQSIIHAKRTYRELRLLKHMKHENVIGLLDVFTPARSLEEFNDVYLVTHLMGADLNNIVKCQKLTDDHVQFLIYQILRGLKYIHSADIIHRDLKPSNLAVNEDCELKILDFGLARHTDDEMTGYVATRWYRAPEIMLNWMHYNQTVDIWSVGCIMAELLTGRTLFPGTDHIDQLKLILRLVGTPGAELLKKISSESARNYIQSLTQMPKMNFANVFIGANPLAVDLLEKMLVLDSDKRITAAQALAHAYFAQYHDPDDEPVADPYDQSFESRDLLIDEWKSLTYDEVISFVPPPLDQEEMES
Sequence of SRSF protein kinase 1 (Homo sapiens) (Q96SB4 whole entry, canonical isoform): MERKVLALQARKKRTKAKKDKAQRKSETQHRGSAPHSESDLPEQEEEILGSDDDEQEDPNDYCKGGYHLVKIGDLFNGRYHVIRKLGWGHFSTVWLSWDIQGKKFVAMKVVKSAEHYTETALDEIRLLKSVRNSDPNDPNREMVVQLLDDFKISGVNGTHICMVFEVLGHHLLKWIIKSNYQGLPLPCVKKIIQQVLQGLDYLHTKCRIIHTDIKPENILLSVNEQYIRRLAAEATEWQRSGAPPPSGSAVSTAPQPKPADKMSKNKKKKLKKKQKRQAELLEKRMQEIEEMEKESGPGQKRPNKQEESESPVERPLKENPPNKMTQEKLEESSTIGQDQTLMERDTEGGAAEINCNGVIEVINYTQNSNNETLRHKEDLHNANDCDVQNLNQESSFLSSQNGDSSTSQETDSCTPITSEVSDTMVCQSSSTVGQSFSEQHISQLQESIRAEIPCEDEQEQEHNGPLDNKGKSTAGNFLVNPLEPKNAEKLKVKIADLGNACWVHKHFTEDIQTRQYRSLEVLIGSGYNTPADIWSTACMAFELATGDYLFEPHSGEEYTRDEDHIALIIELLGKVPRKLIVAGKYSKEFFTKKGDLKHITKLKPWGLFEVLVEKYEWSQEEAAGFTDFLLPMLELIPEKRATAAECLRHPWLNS
Sequence of Phosphatidylinositol 4,5-bisphosphate 3-kinase catalytic subunit alpha isoform (Homo sapiens) (P42336 whole entry, canonical isoform): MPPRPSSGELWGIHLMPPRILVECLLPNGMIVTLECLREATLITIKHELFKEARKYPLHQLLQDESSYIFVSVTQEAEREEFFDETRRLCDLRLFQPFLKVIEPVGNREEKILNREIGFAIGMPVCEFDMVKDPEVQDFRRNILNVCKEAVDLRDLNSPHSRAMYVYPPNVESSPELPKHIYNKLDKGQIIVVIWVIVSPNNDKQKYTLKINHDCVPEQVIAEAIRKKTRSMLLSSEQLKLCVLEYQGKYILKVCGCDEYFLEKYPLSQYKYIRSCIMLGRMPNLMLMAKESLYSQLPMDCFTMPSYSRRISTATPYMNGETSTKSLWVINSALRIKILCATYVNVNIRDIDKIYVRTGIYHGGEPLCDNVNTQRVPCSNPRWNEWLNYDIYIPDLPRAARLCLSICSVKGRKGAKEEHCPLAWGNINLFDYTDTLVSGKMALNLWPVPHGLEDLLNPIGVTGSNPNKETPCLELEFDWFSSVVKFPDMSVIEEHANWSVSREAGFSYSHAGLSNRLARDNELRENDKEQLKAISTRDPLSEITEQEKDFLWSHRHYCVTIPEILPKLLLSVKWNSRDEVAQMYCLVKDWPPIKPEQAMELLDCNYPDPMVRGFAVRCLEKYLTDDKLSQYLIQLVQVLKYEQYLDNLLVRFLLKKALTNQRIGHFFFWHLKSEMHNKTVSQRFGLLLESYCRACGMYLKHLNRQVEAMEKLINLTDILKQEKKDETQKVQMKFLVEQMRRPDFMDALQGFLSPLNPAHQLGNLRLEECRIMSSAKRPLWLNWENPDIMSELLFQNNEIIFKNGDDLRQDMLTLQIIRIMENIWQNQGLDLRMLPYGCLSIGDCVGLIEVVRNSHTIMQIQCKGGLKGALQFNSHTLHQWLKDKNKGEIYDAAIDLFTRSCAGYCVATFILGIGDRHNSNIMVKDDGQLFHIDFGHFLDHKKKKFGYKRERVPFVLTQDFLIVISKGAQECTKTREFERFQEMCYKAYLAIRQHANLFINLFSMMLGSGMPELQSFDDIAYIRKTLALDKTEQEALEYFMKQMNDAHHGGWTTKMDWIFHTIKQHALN
Sequence of Mitogen-activated protein kinase 11 (Homo sapiens) (Q15759 whole entry): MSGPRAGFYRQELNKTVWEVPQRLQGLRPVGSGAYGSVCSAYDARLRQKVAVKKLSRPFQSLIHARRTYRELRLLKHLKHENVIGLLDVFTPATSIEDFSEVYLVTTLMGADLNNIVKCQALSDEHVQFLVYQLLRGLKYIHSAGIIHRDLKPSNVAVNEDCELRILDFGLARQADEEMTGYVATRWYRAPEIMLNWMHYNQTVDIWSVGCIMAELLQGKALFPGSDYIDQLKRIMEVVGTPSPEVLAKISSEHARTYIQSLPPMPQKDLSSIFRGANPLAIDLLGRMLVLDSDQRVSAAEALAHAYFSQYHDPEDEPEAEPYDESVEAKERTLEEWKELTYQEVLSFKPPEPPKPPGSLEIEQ

Structure (SMILES)	inhibition [1]	inhibition [2]	inhibition [3]	inhibition [4]	inhibition [5]	inhibition [6]	inhibition [7]	inhibition [8]	inhibition [9]	inhibition [10]	inhibition [11]	inhibition [12]	inhibition [13]	inhibition [14]	inhibition [15]	inhibition [16]	inhibition [17]	inhibition [18]	inhibition [19]	inhibition [20]
NC(=O)c1ccc(-c2nc(-c3ccccn3)c(-c3ccc4c(c3)OCO4)[nH]2)cc1	1.38%	-1.12%	0.34%	7.26%	15.5%	5.42%	10.6%	1.16%	2.44%	0.17%	1.74%	-2.38%	-2.03%	1.4%	-0.55%	0.37%	2.45%	-5.45%	-2.85%	3.02%
COc1cc2c(cc1Nc1nc(N3CCc4ccccc43)c3cc[nH]c3n1)N(C(=O)CN(C)C)CC2	1.51%	0.87%	1.46%	3.41%	3.7%	2.84%	1.85%	0.4%	2.2%	0.57%	1.21%	-1.43%	-3.76%	0.76%	2.92%	1.22%	3.33%	1.21%	2.11%	0.07%
CCn1c(-c2nonc2N)nc2c(N3CCCC3)nccc21	1.82%	0.04%	-1.21%	1.24%	-3.47%	0.58%	2.54%	-0.53%	-1.01%	0.01%	-1.61%	0.36%	0.58%	-1.75%	-0.26%	0.19%	0.29%	-6.46%	-2.5%	2.26%
Cc1cc(O)cc(C)c1/C=C/c1cncc(-c2nn[nH]n2)c1	5.1%	0.25%	-0.18%	8.41%	12.6%	3.52%	3.01%	3.42%	5.1%	1.46%	3.07%	-1.87%	-2.36%	3.19%	5.13%	2.19%	6.52%	-5.96%	-0.98%	0.56%
COc1ccc(-c2ccncc2)cc1C(N)=O	5.57%	0.64%	-1.37%	7.77%	9.51%	-0.28%	5.04%	5.1%	6.16%	4.29%	5.57%	-3.43%	-2.49%	5.07%	4.31%	2.29%	3.83%	-1.68%	4.03%	1.01%
CS(=O)(=O)CCNCc1ccc(-c2ccc3ncnc(Nc4ccc(OCc5ccccc5)c(Cl)c4)c3c2)o1	0.5%	2.57%	4.72%	-0.17%	3.25%	-1.17%	0.8%	0.47%	2.09%	1.33%	6.3%	-1.42%	1.52%	-1.12%	-0.19%	-2.16%	-1.17%	-0.03%	3.61%	1.23%
Nc1ncnc2occ(-c3ccc(NC(=O)Nc4cccc(C(F)(F)F)c4)cc3)c12	3.6%	19%	62.5%	16.1%	43.4%	9.18%	41%	6.92%	19.3%	7.81%	37.5%	1.49%	18.5%	4.75%	4.88%	1.25%	4.92%	-1.39%	1.22%	0.57%
Nc1ncnc2occ(-c3ccc(NC(=O)Nc4cc(C(F)(F)F)cc(C(F)(F)F)c4)cc3)c12	2.23%	1.52%	-0.42%	2.48%	11%	0.21%	8.68%	-0.42%	14.5%	-0.95%	10.2%	-0.82%	0.68%	0.61%	2.7%	2.62%	3.45%	1.16%	2.78%	0.12%
O=C1NC(=O)C(c2ccccc2Cl)=C1Nc1cccc(O)c1	1.29%	1.93%	4.52%	2.48%	4.36%	2.37%	0.91%	1.98%	4.14%	5.33%	0.99%	-0.74%	1.37%	1.03%	1.86%	2.66%	3.71%	1.19%	-2.78%	-1.24%
CC(C)=Cc1cccc2c1/C(=N/Nc1ccc(S(N)(=O)=O)cc1)C(=O)N2	2.62%	-0.98%	3.29%	0.04%	1.72%	0.78%	5.29%	0.28%	1.32%	-0.48%	-0.16%	0.13%	2.55%	0.06%	1.06%	0.23%	1.67%	1.78%	3.22%	2.28%
CNC(=O)c1cncc(/C=C/c2c(Cl)cccc2Cl)c1	3.8%	2.22%	0.6%	6.41%	8.04%	2.44%	4.25%	3.64%	5.05%	3.45%	6.19%	-3.5%	-0.45%	2.99%	2.83%	0.54%	0.66%	-0.69%	2.57%	-1.45%
O=C1NC(=O)C(N2CCc3ccccc32)=C1c1ccc(Cl)cc1	2.62%	1.04%	-0.52%	3.97%	8.43%	5.07%	4.84%	1.06%	5.95%	3.98%	3.35%	-1.77%	-3.78%	4.21%	6.29%	3.6%	5.56%	-1.76%	-1.34%	
CS(=O)(=O)CCN(CC#N)Cc1ccc(-c2ccc3ncnc(Nc4ccc(OCc5cccc(F)c5)c(Cl)c4)c3c2)o1	1.61%	-3.37%	-0.95%	4.64%	3.94%	1.26%	0.56%	3.05%	2.39%	2.47%	2.68%	-2.4%	-1.01%	2.09%	4.03%	1.1%	4.27%	2.65%	3.34%	1.82%

Reference: ChEMBL document CHEMBL1961873, “Compounds: GSK PKIS; Assays: Nanosyn kinase panel” (2012)
